# Laboratory results taken from article PMC11062922 (Nature Chemical Biology, 2023).
# Like-named read-outs stand apart in the source and are kept apart here.
# What was measured:
# AAK1 = system: AAK1; design: species or system human, MV4-11 + K-562 + COLO205 + SK-N-BE2 + OVCAR-8; conditions: read-out: apparent Kd, n = 1
# BMP2K = system: BMP2K; design: species or system human, MV4-11 + K-562 + COLO205 + SK-N-BE2 + OVCAR-8; conditions: read-out: apparent Kd, n = 1
# Q6ZSR9 = Q6ZSR9 (human, UniProt Q6ZSR9); design: species or system MV4-11 + K-562 + COLO205 + SK-N-BE2 + OVCAR-8; conditions: read-out: apparent Kd, n = 1
# CLK4 = system: CLK4; design: species or system human, MV4-11 + K-562 + COLO205 + SK-N-BE2 + OVCAR-8; conditions: read-out: apparent Kd, n = 1
# MELK = system: MELK; design: species or system human, MV4-11 + K-562 + COLO205 + SK-N-BE2 + OVCAR-8; conditions: read-out: apparent Kd; compound concentrations:100 nM and 1000 nM (sheet 'Samples'); n = 1
# NUAK1 = system: NUAK1; design: species or system human, MV4-11 + K-562 + COLO205 + SK-N-BE2 + OVCAR-8; conditions: read-out: apparent Kd; compound concentrations:100 nM and 1000 nM (sheet 'Samples'); n = 1
# CLK1 = system: CLK1; design: species or system human, MV4-11 + K-562 + COLO205 + SK-N-BE2 + OVCAR-8; conditions: read-out: apparent Kd, compound concentrations: 100 nM and 1000 nM (sheet 'Samples'), n = 1
# CSNK2A1;CSNK2A3 = system: CSNK2A1;CSNK2A3; design: species or system human, MV4-11 + K-562 + COLO205 + SK-N-BE2 + OVCAR-8; conditions: read-out: apparent Kd; compound concentrations: 100 nM and 1000 nM (sheet 'Samples'), CATDS: 0.124108593087182; n = 1
# CSNK2A2 = system: CSNK2A2; design: species or system human, MV4-11 + K-562 + COLO205 + SK-N-BE2 + OVCAR-8; conditions: read-out: apparent Kd; compound concentrations: 100 nM and 1000 nM (sheet 'Samples'), CATDS: 0.192604305943326; n = 1
# FLT4 = system: FLT4; design: species or system human, MV4-11 + K-562 + COLO205 + SK-N-BE2 + OVCAR-8; conditions: read-out: apparent Kd, compound concentrations: 100 nM and 1000 nM (sheet 'Samples'), n = 1
# GAK = system: GAK; design: species or system human, MV4-11 + K-562 + COLO205 + SK-N-BE2 + OVCAR-8; conditions: read-out: apparent Kd, compound concentrations: 100 nM and 1000 nM (sheet 'Samples'), n = 1
# GSK3A = system: GSK3A; design: species or system human, MV4-11 + K-562 + COLO205 + SK-N-BE2 + OVCAR-8; conditions: read-out: apparent Kd; compound concentrations: 100 nM and 1000 nM (sheet 'Samples'), CATDS: 3.04876999302407E-2; n = 1
# GSK3B = system: GSK3B; design: species or system human, MV4-11 + K-562 + COLO205 + SK-N-BE2 + OVCAR-8; conditions: read-out: apparent Kd; compound concentrations: 100 nM and 1000 nM (sheet 'Samples'), CATDS: 2.4100870065686699E-2; n = 1
# PAK4 = system: PAK4; design: species or system human, MV4-11 + K-562 + COLO205 + SK-N-BE2 + OVCAR-8; conditions: read-out: apparent Kd; compound concentrations: 100 nM and 1000 nM (sheet 'Samples'), CATDS: 1.9668858061390699E-2; n = 1
# PKN1 = system: PKN1; design: species or system human, MV4-11 + K-562 + COLO205 + SK-N-BE2 + OVCAR-8; conditions: read-out: apparent Kd; compound concentrations: 100 nM and 1000 nM (sheet 'Samples'), CATDS: 1.63422390888056E-2; n = 1
# PKN3 = system: PKN3; design: species or system human, MV4-11 + K-562 + COLO205 + SK-N-BE2 + OVCAR-8; conditions: read-out: apparent Kd; compound concentrations: 100 nM and 1000 nM (sheet 'Samples'), CATDS: 1.86767996374981E-2; n = 1
# PRKAG1 = system: PRKAG1; design: species or system human, MV4-11 + K-562 + COLO205 + SK-N-BE2 + OVCAR-8; conditions: read-out: apparent Kd; compound concentrations: 100 nM and 1000 nM (sheet 'Samples'), CATDS: 2.2977618233773301E-2; n = 1
# RET = system: RET; design: species or system human, MV4-11 + K-562 + COLO205 + SK-N-BE2 + OVCAR-8; conditions: read-out: apparent Kd; compound concentrations: 100 nM and 1000 nM (sheet 'Samples'), CATDS: 2.33186267232918E-2; n = 1
# SIK2 = system: SIK2; design: species or system human, MV4-11 + K-562 + COLO205 + SK-N-BE2 + OVCAR-8; conditions: read-out: apparent Kd; compound concentrations: 100 nM and 1000 nM (sheet 'Samples'), CATDS: 2.09056260277059E-2; n = 1
# [1] = compound concentrations:100 nM and 1000 nM (sheet 'Samples')
# Sequence of Q6ZSR9 (Q6ZSR9 whole entry, looked up): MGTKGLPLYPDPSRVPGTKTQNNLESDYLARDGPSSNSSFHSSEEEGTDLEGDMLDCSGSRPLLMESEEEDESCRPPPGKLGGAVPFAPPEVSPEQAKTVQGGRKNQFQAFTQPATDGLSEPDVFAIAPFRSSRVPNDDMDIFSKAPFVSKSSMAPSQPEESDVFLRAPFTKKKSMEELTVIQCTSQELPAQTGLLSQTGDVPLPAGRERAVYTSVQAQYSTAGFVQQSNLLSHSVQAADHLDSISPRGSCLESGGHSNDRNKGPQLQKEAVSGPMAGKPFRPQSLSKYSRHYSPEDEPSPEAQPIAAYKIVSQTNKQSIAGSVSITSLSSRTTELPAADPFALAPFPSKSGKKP
smiles,measurement,setting,value
Cl.Cl.NCC(NCc1ccc(-c2ccnc3[nH]ccc23)s1)c1ccccc1.NCC(NCc1ccc(-c2ccnc3[nH]ccc23)s1)c1ccccc1 (stereo not shown) [GSK1321565A],potency estimated from few doses,AAK1; [1],820 nM
same,potency estimated from few doses,BMP2K; [1],982 nM
same,potency estimated from few doses,Q6ZSR9; [1],942 nM
Cc1cc(NC(=O)c2cccc(NC(=O)/C=C/CN(C)C)c2)ccc1Nc1nccc(-c2cccnc2)n1 [JNK-IN-7],potency estimated from few doses,AAK1; [1],1000 nM
same,potency estimated from few doses,BMP2K; [1],1330 nM
same,potency estimated from few doses,CLK4; [1],1630 nM
same,potency estimated from few doses,MELK,2110 nM
same,potency estimated from few doses,NUAK1,688 nM
same,potency estimated from few doses,Q6ZSR9; [1],883 nM
O=C1N=C(NCc2ccccc2Br)S/C1=C\c1ccc2ncccc2c1 [RO4506918-000],potency estimated from few doses,"AAK1; compound concentrations: 100 nM and 1000 nM (sheet 'Samples'), CATDS: 8.9232255617264805E-2",910 nM
same,potency estimated from few doses,CLK1; CATDS: 0.17031966096866,202 nM
same,potency estimated from few doses,"CLK4; compound concentrations: 100 nM and 1000 nM (sheet 'Samples'), CATDS: 0.31130162986837101",76.5 nM
same,potency estimated from few doses,CSNK2A1;CSNK2A3,383 nM
same,potency estimated from few doses,CSNK2A2,162 nM
same,potency estimated from few doses,"Q6ZSR9; compound concentrations: 100 nM and 1000 nM (sheet 'Samples'), CATDS: 9.2903146742856602E-2",804 nM
Nc1nc(-c2ccc3c(N)n[nH]c3c2)cc(N2CCCC(NC(=O)c3ccccc3)C2)n1 (stereo not shown) [GSK2286775B],potency estimated from few doses,AAK1; [1],826 nM
same,potency estimated from few doses,Q6ZSR9; [1],821 nM
COc1cc2ncn(-c3cc(OCc4ccccc4S(C)(=O)=O)c(C#N)s3)c2cc1OC [GSK319347A],potency estimated from few doses,"AAK1; compound concentrations: 100 nM and 1000 nM (sheet 'Samples'), CATDS: 0.12685242970353799",621 nM
same,potency estimated from few doses,"BMP2K; compound concentrations: 100 nM and 1000 nM (sheet 'Samples'), CATDS: 0.286498522791794",177 nM
same,potency estimated from few doses,FLT4; CATDS: 8.0295198966638101E-2,1720 nM
same,potency estimated from few doses,GAK; CATDS: 8.54645100662135E-2,1450 nM
same,potency estimated from few doses,"Q6ZSR9; compound concentrations: 100 nM and 1000 nM (sheet 'Samples'), CATDS: 0.124049531101547",647 nM
Cl.Cn1c(=O)c(Cc2ccccc2F)cc2cnc(NC3CCOCC3)nc21 [RO3305377-001],potency estimated from few doses,"AAK1; compound concentrations: 100 nM and 1000 nM (sheet 'Samples'), CATDS: 2.16510603665701E-2",917 nM
same,potency estimated from few doses,"BMP2K; compound concentrations: 100 nM and 1000 nM (sheet 'Samples'), CATDS: 1.6723713809558501E-2",1910 nM
same,potency estimated from few doses,CLK1; CATDS: 1.9184829290140398E-2,1250 nM
same,potency estimated from few doses,"CLK4; compound concentrations: 100 nM and 1000 nM (sheet 'Samples'), CATDS: 2.3036060895887101E-2",796 nM
same,potency estimated from few doses,FLT4; CATDS: 1.78487472229053E-2,1540 nM
same,potency estimated from few doses,GAK; CATDS: 3.35725694953104E-2,389 nM
same,potency estimated from few doses,GSK3A,459 nM
same,potency estimated from few doses,GSK3B,722 nM
same,potency estimated from few doses,PAK4,1170 nM
same,potency estimated from few doses,PKN1,2080 nM
same,potency estimated from few doses,PKN3,1350 nM
same,potency estimated from few doses,PRKAG1,801 nM
same,potency estimated from few doses,"Q6ZSR9; compound concentrations: 100 nM and 1000 nM (sheet 'Samples'), CATDS: 2.0313751812051702E-2",1070 nM
same,potency estimated from few doses,RET,775 nM
same,potency estimated from few doses,SIK2,998 nM
